Source: PubChem BioAssay
G9a inh – qHTS Assay for Inhibitors of Histone Lysine Methyltransferase G9a; G9a H3K9 monomethylation, AlphaScreen, 2 h; 8.8% of 350,000 active; Potency, µM (highest dose often 102 µM), actives largely listed as inhibitors; AID 504332, 2011; further: nearly all actives have a fitted effect of over 75% in size
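Using a bead-based AlphaScreen, monomethylated H3K9 product from 2 h room-temperature reactions (G9a 20 nM, peptide 500 nM, SAM 20 uM) was detected with 0.5 ug/mL rabbit anti-H3K9me1 antibody.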
12-LOX inh – Primary qHTS assay for inhibitors of human arachidonate 12S-lipoxygenase (ALOX12): Round 2. Polyunsaturated fatty acid lipoxygenase ALOX12 (Homo sapiens), P18054. 1.1% of 580,000 active. Potency, µM (top dose mostly 108 µM), actives largely listed as inhibitors. purified 12hLO, xylenol orange hydroperoxide absorbance
Target sequence (P18054 whole entry, looked up): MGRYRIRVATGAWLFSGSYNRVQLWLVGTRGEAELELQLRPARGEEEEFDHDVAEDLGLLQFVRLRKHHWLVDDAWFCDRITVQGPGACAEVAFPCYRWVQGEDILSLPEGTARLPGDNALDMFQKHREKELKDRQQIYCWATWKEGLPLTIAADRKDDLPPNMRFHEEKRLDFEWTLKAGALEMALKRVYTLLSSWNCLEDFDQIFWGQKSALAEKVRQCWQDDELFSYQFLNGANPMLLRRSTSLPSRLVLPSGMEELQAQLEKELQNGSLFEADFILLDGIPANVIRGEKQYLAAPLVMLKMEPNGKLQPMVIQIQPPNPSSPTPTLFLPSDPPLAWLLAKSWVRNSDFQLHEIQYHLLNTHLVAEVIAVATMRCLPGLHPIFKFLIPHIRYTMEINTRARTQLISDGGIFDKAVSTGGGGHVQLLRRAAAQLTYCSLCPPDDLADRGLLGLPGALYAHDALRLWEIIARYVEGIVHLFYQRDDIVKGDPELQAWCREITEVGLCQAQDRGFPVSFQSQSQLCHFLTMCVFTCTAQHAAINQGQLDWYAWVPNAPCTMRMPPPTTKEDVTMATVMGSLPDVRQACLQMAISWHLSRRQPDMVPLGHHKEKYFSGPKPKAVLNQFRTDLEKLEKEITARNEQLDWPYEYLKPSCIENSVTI
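Hydroperoxide product was detected by ferrous iron/xylenol orange as the 573 to 405 nm absorbance ratio. Arachidonic acid at 40 uM (final) was turned over for 30 min at room temperature by 150 nM human 12hLO, pH 7.0 Hepes buffer, after 15 min compound preincubation.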
VDR inhibitor – Inhibitors of the vitamin D receptor (VDR): qHTS; VDR-SRC2-3 peptide fluorescence polarization, 2 h; AID 504847, 2011; 0.93% of 400,000 active; Potency, µM, hits mostly inhibitors
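Measured by FP: displacement of SRC2-3 coactivator peptide from VDR by library compounds, following a two-hour ambient incubation.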
GRP78 ERSR act – qHTS for Inducers of the Endoplasmic Reticulum Stress Response (ERSR) in Human Glioma: qHTS; U87-MG GRP78 promoter luciferase reporter, 16 h; Potency, µM, usual class: activators; 0.02% of 420,000 active; AID 602332, 2012; further: series mostly up to about 76 µM; nearly all actives have a fitted effect of over 35% in size
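Stably transfected U87-MG human glioma cells carrying a GRP78-based luminescent sensor were seeded at 1000 cells/well, pin-dosed with compounds and incubated 16 h. Luciferase reagent was then added, and end-point luminescence was read after 10 min at room temperature.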
Sfp PPTase inh – qHTS Assay for Inhibitors of Bacillus subtilis Sfp phosphopantetheinyl transferase (PPTase) | Biochemical Sfp PPTase activity, qHTS | Potency, µM, most hits filed as inhibitors | 3.5% of 310,000 active | AID 1490, 2009;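 further: the enzyme is Sfp with the accession as filed and its product quenches rhodamine fluorescence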
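Reaction rates are the 30-min fluorescence difference (ex 525, em 598 nm) in wells containing 15 nM Sfp, 5 uM rhodamine-CoA and 12.5 uM BHQ-2-YbbR at pH 7.6 with 10 mM MgCl2.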
Hits are given with their value; [ ] = remark or other dose. The full list was thinned out, with hits kept by preference. The call rests on the fitted dose curve; in most records, active means well fitted curve in the direction sought with a large enough effect; inconclusive means small, poorly fitted or top-dose-only effect, or another doubt; inactive means no such curve, though single readings can be large; an effect the other way counts as inactive or inconclusive.

How did O=C(NC1CCCc2c1[nH]c1ccc(F)cc21)c1cccs1 (configuration not stated) do in these assays?
12-LOX inh: inactive

Results for CCOC(=O)c1cccc(Nc2cc(-c3ccccc3)ncn2)c1 ?
G9a inh: 16µM; 12-LOX inh: inconclusive; VDR inhibitor: inactive; GRP78 ERSR act: inactive

Results for Cc1ccc(C)c(CN2C(=O)NC3(CCN(C(=O)Cc4cccc(F)c4)CC3)C2=O)c1 ?
12-LOX inh: inactive

How did S=c1[nH]nc(-c2ccc3c(c2)OCO3)n1-c1ccccc1 do in these assays?
G9a inh: 1.6µM; 12-LOX inh: inconclusive; VDR inhibitor: inactive; GRP78 ERSR act: inactive; Sfp PPTase inh: inactive

Results for CCOC(=O)N1CCN(C(=O)CSc2nnc(-c3ccc(C)c(C)c3)o2)CC1 ?
G9a inh: inactive; 12-LOX inh: inactive; VDR inhibitor: inactive; GRP78 ERSR act: inactive; Sfp PPTase inh: inactive

Results for CCOC(=O)N1CCC(N2Cc3cccc(C(=O)NCc4ccc(C)cc4)c3C2=O)CC1 ?
G9a inh: inconclusive; 12-LOX inh: inactive; VDR inhibitor: inactive; GRP78 ERSR act: inactive; Sfp PPTase inh: inactive

How did O=C(NCc1ccc(/C=c2\sc3n(c2=O)CCN=3)o1)C(=O)Nc1ccccc1 do in these assays?
G9a inh: 50µM; Sfp PPTase inh: 22µM

How did Cc1cccc(/C=C(/C(=O)N(C)Cc2ccsc2)c2cccs2)c1 do in these assays?
12-LOX inh: inactive

What do the screens show for `CC(=O)CCc1oc2c([N+](=O)[O-])cccc2c1-c1ccc(C)o1`?
G9a inh: 40µM; 12-LOX inh: inconclusive; VDR inhibitor: inactive; GRP78 ERSR act: inactive; Sfp PPTase inh: 8.9µM

Results for CCOC(=O)C1CCN(C(=O)CCc2nc3sc4c(c3c(=O)[nH]2)CCCC4)CC1 ?
G9a inh: 50µM; 12-LOX inh: inconclusive; VDR inhibitor: inactive; GRP78 ERSR act: inactive

Results for Cc1cc(C)c2c(CC(=O)Nc3ccc(S(=O)(=O)Nc4nc(C)cc(C)n4)cc3)coc2c1 ?
G9a inh: 14µM; 12-LOX inh: inactive; VDR inhibitor: inactive; GRP78 ERSR act: inactive

How did O=C(Nc1ccccc1Cl)C1CC(=O)N(c2ccccc2)C1 (configuration not stated) do in these assays?
G9a inh: inactive; 12-LOX inh: inactive; VDR inhibitor: inactive; GRP78 ERSR act: inactive; Sfp PPTase inh: inactive

What do the screens show for `CCCN(CC#CC(O)(c1ccccc1)c1cccnc1)CCC` (configuration not stated)?
G9a inh: 22µM; 12-LOX inh: inactive; VDR inhibitor: inactive; GRP78 ERSR act: inactive; Sfp PPTase inh: inactive

What do the screens show for `COc1ccc(-c2cc(OC(=O)c3ccccc3C)c3c(C)oc(C)c3c(=O)c2)cc1`?
G9a inh: 14.1µM; 12-LOX inh: inactive; VDR inhibitor: inconclusive; GRP78 ERSR act: inactive

How did COc1cc(Cl)cc(NC(=O)CCN2CCN(C)CC2)c1 do in these assays?
G9a inh: 50µM; 12-LOX inh: inactive; VDR inhibitor: inactive; GRP78 ERSR act: inactive; Sfp PPTase inh: inactive

Results for COc1ccc(OC)c(CCNC(=O)c2nc(-c3ccc(Cl)cc3)n3c2CCCCC3)c1 ?
G9a inh: 14µM; 12-LOX inh: inconclusive; VDR inhibitor: inactive; GRP78 ERSR act: inactive

What do the screens show for `CCCCOC(=O)/C(C#N)=C/c1ccc(-c2ccccc2)o1`?
12-LOX inh: inactive

How did Cc1ccc2cc(CN(Cc3ccco3)S(=O)(=O)c3c(C)ccc4nsnc34)c(=O)[nH]c2c1 do in these assays?
G9a inh: inconclusive; 12-LOX inh: inactive; VDR inhibitor: inactive; GRP78 ERSR act: inactive; Sfp PPTase inh: 16µM

Results for Cc1cc([N+](=O)[O-])nn1CCCC(=O)Nc1cc(Oc2ccccc2)cc([N+](=O)[O-])c1 ?
G9a inh: 40µM; 12-LOX inh: inactive; VDR inhibitor: inactive; GRP78 ERSR act: inactive; Sfp PPTase inh: inactive

Results for COc1ccc(S(=O)(=O)N2CCN(C(=O)CN3C(=O)NC4(CCCC4)C3=O)CC2)cc1 ?
12-LOX inh: inactive; VDR inhibitor: inactive; GRP78 ERSR act: inactive; Sfp PPTase inh: inactive

How did OCCOc1ccccc1CN1CCCC(N2CCN(c3ccccc3)CC2)C1 (configuration not stated) do in these assays?
12-LOX inh: inactive

How did CC(C)=CCc1c2c(c(O)c3c(=O)c(O)c(-c4ccccc4)oc13)C=CC(C)(C)O2 do in these assays?
VDR inhibitor: inactive; GRP78 ERSR act: inactive; Sfp PPTase inh: inconclusive

What do the screens show for `CCOC(=O)C1=C(C)NC(=O)NC1c1cc2c(cc1Br)OCO2` (configuration not stated)?
G9a inh: inactive; 12-LOX inh: inactive; VDR inhibitor: inactive; GRP78 ERSR act: inactive; Sfp PPTase inh: inactive

What do the screens show for `CCCCc1nc2ccccc2c(NC(=O)CN(CC)CC)c1CCC`?
G9a inh: 31.6µM; 12-LOX inh: inconclusive; VDR inhibitor: inactive; GRP78 ERSR act: inactive; Sfp PPTase inh: inconclusive

How did NS(=O)(=O)c1ccc(N=C2C(=O)Nc3ccccc32)cc1 do in these assays?
12-LOX inh: inactive; VDR inhibitor: inactive; GRP78 ERSR act: inactive; Sfp PPTase inh: inactive

How did CCOC(=O)Cc1c(C)nc(N)[nH]c1=O do in these assays?
G9a inh: inactive; 12-LOX inh: inactive; VDR inhibitor: inactive; GRP78 ERSR act: inactive; Sfp PPTase inh: inactive

Results for O=C(CNC(=O)c1ccccc1)OC(C(=O)c1ccccc1)c1ccccc1 (configuration not stated) ?
G9a inh: inactive; 12-LOX inh: inactive; VDR inhibitor: inactive; GRP78 ERSR act: inactive; Sfp PPTase inh: inactive

Results for O=C(Nc1ccc(Br)cn1)c1coc(=O)c(Br)c1 ?
G9a inh: 50µM; 12-LOX inh: inactive; VDR inhibitor: inactive; GRP78 ERSR act: inactive; Sfp PPTase inh: inactive

Results for CCCc1nc2ccccc2n2c(-c3ccccc3)c3c(=O)n(C)c(=O)n(C)c3c12 ?
G9a inh: inactive; 12-LOX inh: inconclusive; VDR inhibitor: inactive; GRP78 ERSR act: inactive

What do the screens show for `Cc1ccc(C)c(NC(=S)Nc2ncccc2C)c1`?
G9a inh: 31.6µM; 12-LOX inh: 28.2µM; VDR inhibitor: inactive; GRP78 ERSR act: inactive; Sfp PPTase inh: inconclusive

How did CN(C)C(=O)c1ccc(-c2cc(-n3ccnc3)ncn2)cc1 do in these assays?
G9a inh: inactive[0.501 µM]; 12-LOX inh: 25.1µM; VDR inhibitor: inactive; GRP78 ERSR act: inactive; Sfp PPTase inh: inactive

How did CC(=O)N/C(=C\c1ccc(C)o1)C(=O)NCc1ccccc1 do in these assays?
G9a inh: 71µM; 12-LOX inh: inactive; VDR inhibitor: inactive; GRP78 ERSR act: inactive; Sfp PPTase inh: inactive

How did COc1ccc(/C=C/C(=O)c2ccc3c(c2)OCCO3)cc1[N+](=O)[O-] do in these assays?
G9a inh: inactive; 12-LOX inh: inactive; VDR inhibitor: inactive; GRP78 ERSR act: inconclusive; Sfp PPTase inh: inconclusive

What do the screens show for `C[C@H](c1ccccc1)N1C[C@H](COCc2ccccc2)Oc2cc(N3CCC[C@H]3CO)ccc2S1(=O)=O`?
12-LOX inh: 50µM

How did Fc1cccc(CN2CCC(Cc3ccccc3)CC2)c1 do in these assays?
G9a inh: 28µM; 12-LOX inh: inconclusive; VDR inhibitor: inactive; GRP78 ERSR act: inactive; Sfp PPTase inh: inactive
